Hits are enriched below; roughly 21% of the tested compounds scored in any of these assays.
IL1B secr inh = inhibitors of inflammasome signaling (IL-1 beta secretion) | THP-1 LPS/ATP IL-1B secretion, AlphaLISA, 16 h; hits give low values | hit rate 4.7% among 360,000 | activity change, % at 57.5 µM; in the data active = activity change below about -50%; inconclusive = mostly about -30% to -49%
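THP-1 cells pretreated 1 hr with compounds (up to 57.5 uM final), then stimulated with LPS (250 ng/mL final) plus ATP (1.25 mM final); secreted IL-1B measured by AlphaLISA after 16 hr, decreased signal indicating inhibition.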
D3 ag = D3 dopamine receptor (human) agonism. D3R DiscoveRx beta-arrestin cells, luminescence, 90 min. max activation, %. hit rate 0.58% among 410,000. AID 652048; in the data active = max activation above about 30%
Target sequence (P35462 whole entry, looked up): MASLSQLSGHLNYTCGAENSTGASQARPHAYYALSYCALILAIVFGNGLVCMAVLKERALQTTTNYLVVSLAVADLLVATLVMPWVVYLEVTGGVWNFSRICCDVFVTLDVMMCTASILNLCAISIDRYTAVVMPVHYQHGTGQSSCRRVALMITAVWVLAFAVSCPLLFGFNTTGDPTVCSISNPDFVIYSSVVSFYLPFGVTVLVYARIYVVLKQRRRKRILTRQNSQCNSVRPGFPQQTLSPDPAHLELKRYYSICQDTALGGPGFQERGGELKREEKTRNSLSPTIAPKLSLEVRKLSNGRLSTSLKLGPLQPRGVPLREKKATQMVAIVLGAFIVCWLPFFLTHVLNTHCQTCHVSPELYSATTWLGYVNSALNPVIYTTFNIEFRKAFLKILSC
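Cells at 1500/well, incubated overnight, then treated with pinned compounds (dopamine as control) for 90 min at 37 degrees C. DiscoveRx reagent added for 30 - 60 minutes at room temperature; luminescence read.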
DRD3 antagonist = D3 dopamine receptor (human) antagonism; P35462; D3R cells, DiscoveRx beta-arrestin luminescence, antagonist mode; hits give low values; max response, negative = inhibition, %; hit rate 2.5% among 360,000; AID 652054; in the data active = max response below about -50%; inconclusive = no clear call, values can overlap the other calls
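Cells plated overnight at 1500 cells/well, then exposed to library compounds with dopamine controls for 90 minutes at 37 degrees C. DiscoveRx reagent added for 30–60 minutes at room temperature; luminescence read, quantitative HTS format.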
TDP1 cell noCPT = qHTS for Inhibitors of human tyrosyl-DNA phosphodiesterase 1 (TDP1): qHTS in cells in absence of CPT | Potency, µM (highest dose often 46.2 µM), actives largely listed as inhibitors | hit rate 15% among 420,000 | AID 686978, 2013 | DT40 Tdp1-/- hTDP1 cells, no CPT, ATP luminescence, 48 h; note: nearly all actives have a fitted effect of over 55% in size
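No-CPT arm: Tdp1-/-;hTDP1 DT40 cells (400/well) plus compounds, incubated ≥48 hr at 37 °C. Readout CellTiter-Glo luminescence.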
ClpP mod = qHTS Assay for Activators of ClpP; Potency, µM (titrated, usually from 57.5 µM); ATP-dependent Clp protease proteolytic subunit (Bacillus subtilis (strain 168)), P80244; purified B. subtilis ClpP, FRET peptide cleavage, 20 min; hit rate 1.9% among 340,000; active = well fitted falling curve with a large enough effect; inconclusive = small, poorly fitted or top-dose-only effect; inactive = no such curve, though single readings can be large or run the other way; note: the source files actives as falling curves though it sought activators and does not explain the sign; nearly all actives have a fitted effect of over 65% in size
Target sequence (P80244 whole entry, looked up): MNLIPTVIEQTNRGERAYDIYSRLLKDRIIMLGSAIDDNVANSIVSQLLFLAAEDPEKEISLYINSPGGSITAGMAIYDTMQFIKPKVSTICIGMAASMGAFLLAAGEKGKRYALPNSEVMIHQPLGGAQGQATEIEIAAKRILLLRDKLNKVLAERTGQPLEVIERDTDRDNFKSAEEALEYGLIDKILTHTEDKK
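Buffer: 100 mM Tris/HCl pH8, 100 mM KCl, 0.05% low protease BSA, 2.5% glycerol, 0.01% Tween-20. ClpP 10 microg/mL final; 20 min RT; delta FRET normalized to ADEP and DMSO controls.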
TDP1 cell CPT = DT40-hTDP1 cell growth loss with CPT; chicken DT40 Tdp1-/-;hTDP1 cells + 20 nM CPT, ATP luminescence, 48 h; Potency, µM (highest dose often 46.2 µM), usual class: inhibitors; hit rate 12% among 420,000; note: nearly all actives have a fitted effect of over 55% in size
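Cell growth measured by CellTiter-Glo luminescence after a minimum 48 h, 37 C compound exposure with 20 nM CPT in Tdp1-knockout DT40 cells stably expressing hTDP1, seeded 400/well; qHTS titration format.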
Each line names hits and unclear results; the compound was inactive in the other large screens. Unless noted, calls come from the whole dose curve; as a rule, active = well fitted inhibition curve with a large enough effect; inconclusive = small, poorly fitted or top-dose-only effect; inactive = flat fitted curve, though single readings scatter.

CC(=O)CCSc1ncnc2sc(-c3ccccc3)cc12	IL1B secr inh -91, TDP1 cell noCPT inconclusive, TDP1 cell CPT inconclusive
N#Cc1ccccc1S(=O)(=O)N1CCN(S(=O)(=O)c2ccc(Br)c(C(=O)O)c2)CC1	none (no result: ClpP mod)
CCC(C)NC(=O)c1ccc(-n2c(-c3ccccc3)cc3c2CCCC3)cc1 (configuration not stated)	TDP1 cell noCPT inconclusive, TDP1 cell CPT 16µM (no result: IL1B secr inh, DRD3 antagonist)
CCN(CC)CCNC(=O)C1CCC(=O)N(c2ccc(OC)cc2)C1c1ccc(F)cc1 (configuration not stated)	DRD3 antagonist -67
Cc1ccc(-c2csc3nc(CN(C)Cc4ccccc4)[nH]c(=O)c23)cc1	TDP1 cell noCPT 25.9µM, TDP1 cell CPT inconclusive (no result: ClpP mod)
COc1ccc2sc(-c3ccccc3OC)c(C#Cc3cncn3C)c2c1	TDP1 cell noCPT inconclusive, TDP1 cell CPT inconclusive
C=CCNc1nc(Nc2ccc([N+](=O)[O-])cc2)nc(N2CCCC2)n1	IL1B secr inh -63, TDP1 cell noCPT inconclusive, TDP1 cell CPT 15µM (no result: ClpP mod)
Cc1c(CCOC(=O)c2cc([N+](=O)[O-])cc([N+](=O)[O-])c2)sc[n+]1CC(=O)c1ccccc1	none
C=Cc1ccc(CN2C(=O)N(c3cccc(Cl)c3)S(=O)(=O)c3ccccc32)cc1	TDP1 cell noCPT inconclusive, TDP1 cell CPT 12µM (no result: IL1B secr inh, DRD3 antagonist)
O=C(NCc1ccc(F)cc1)c1cc2c(s1)CS(=O)(=O)C2	none
COc1ccc(NC(=O)CSc2nc(C)c3c(c2C#N)CCCC3)cc1	TDP1 cell CPT inconclusive
CCOc1ccccc1NC(=O)CSC1=Nc2ccccc2C2=NC(CC(=O)NCc3ccc4c(c3)OCO4)C(=O)N12 (configuration not stated)	TDP1 cell noCPT 23.1µM, TDP1 cell CPT inconclusive (no result: IL1B secr inh, DRD3 antagonist)
COc1ccc(-c2cc3ccc(O)c(CN4CCCCC4C)c3oc2=O)cc1OC (configuration not stated)	TDP1 cell CPT inconclusive (no result: IL1B secr inh, DRD3 antagonist)
Cc1cc(C)cc(NC2=C(N)C(=O)c3ccccc3C2=O)c1	TDP1 cell CPT inconclusive
NC(N)=NCCCC(NC(=O)c1ccccc1)C(=O)Nc1ccc2ccccc2c1 (configuration not stated)	DRD3 antagonist inconclusive, TDP1 cell noCPT inconclusive
COc1ccc(N2CCN(CCCNC(=O)c3cc(Nc4ccc(OC)cc4OC)nc4ccccc34)CC2)cc1	TDP1 cell noCPT 21µM, TDP1 cell CPT 23µM (no result: IL1B secr inh, DRD3 antagonist)
COCCN1CC(=O)N2C(c3cccc(OC)c3)c3[nH]c4ccccc4c3C[C@H]2C1=O (some centres not stated)	none
Cc1nn(C)c(C)c1S(=O)(=O)N(CC(=O)NCCc1ccccc1)c1ccc(C(C)C)cc1	TDP1 cell noCPT inconclusive, TDP1 cell CPT inconclusive (no result: IL1B secr inh, DRD3 antagonist)
CC1CCCN(CCCNS(=O)(=O)c2ccc3c(c2)CCN3C(=O)C2CC2)C1 (configuration not stated)	none
CC[C@@H](C(=O)n1nc(C)cc1C)[C@H](NS(=O)(=O)c1ccc(C)cc1)c1ccccc1	TDP1 cell noCPT 21µM, TDP1 cell CPT inconclusive
Cc1cc(C)n(-c2nc3ccccc3c(=O)n2OCC(=O)N(C)C)n1	ClpP mod 7.9µM
CCCCC(=O)NC(c1ccc(Cl)cc1Cl)c1ccc2cccnc2c1O (configuration not stated)	D3 ag 33.0, TDP1 cell noCPT 2.91µM, TDP1 cell CPT 6.51µM (no result: ClpP mod)
COc1ccc(CN(Cc2cccnc2)S(=O)(=O)c2ccc(-n3cnnn3)c(OC)c2)cc1	TDP1 cell noCPT inconclusive, TDP1 cell CPT inconclusive (no result: ClpP mod)
CCCCn1c(=N)n(CC(O)COc2ccc(C)cc2)c2ccccc21 (configuration not stated)	IL1B secr inh -73, TDP1 cell noCPT 4.1µM, TDP1 cell CPT 6.5µM
COc1ccccc1NC(=O)c1ccc(NC(=O)CN(C)Cc2ccccc2F)cc1	TDP1 cell noCPT 23µM (no result: IL1B secr inh, ClpP mod)
CCN1C[C@@H]2[C@@H]3C(=O)N(C)C(=O)[C@@H]3[C@](Cc3ccccc3)(C(=O)OC)N2C1=NC1CCCCC1	TDP1 cell noCPT 21µM, TDP1 cell CPT inconclusive
COc1cccc(CNC(=O)C2CCN(S(=O)(=O)c3cccc4nonc34)CC2)c1	none
COC(=O)Cc1c(C)c2cc3c(c(C)c2oc1=O)OCN(CCc1ccc(OC)cc1)C3	TDP1 cell noCPT inconclusive, TDP1 cell CPT inconclusive (no result: IL1B secr inh, DRD3 antagonist)
COC(=O)c1cc(=O)n(Cc2ccc(F)cc2)c(=NCc2ccc(F)cc2)s1	none
COc1cccc(NC(=O)Nc2nnc(COCCO)s2)c1	TDP1 cell noCPT inconclusive, TDP1 cell CPT inconclusive
CCc1ccc(-c2cc(C)no2)cc1S(=O)(=O)N1CCN(c2ccccc2OC)CC1	TDP1 cell noCPT inconclusive, TDP1 cell CPT inconclusive
CC(=O)c1c(C)[nH]c(C(=O)N2CCN(c3cc(Cl)ccc3C)CC2)c1C	TDP1 cell noCPT 5.8µM, TDP1 cell CPT 10µM
C[C@@H]1CN([C@H](C)CO)C(=O)CCCn2cc(nn2)CO[C@H]1CN(C)C(=O)Nc1ccnc(N2CCOCC2)c1	none
NC(=O)COC(=O)c1ccccc1OCc1ccccc1Cl	TDP1 cell CPT inconclusive
O=C(NC1CCCN(C2Cc3ccccc3C2)C1)c1ccc(F)cc1Cl (configuration not stated)	none
COc1ccccc1N(C(=O)c1csnn1)C(C(=O)NC1CCCC1)c1ccccc1 (configuration not stated)	none (no result: ClpP mod)
CCN(CC)C(=O)CSc1nc2ccsc2c(=O)n1CCCC(=O)NCCc1ccc(S(N)(=O)=O)cc1	TDP1 cell noCPT 29µM, TDP1 cell CPT 4.1µM
O=C(O)CCSc1ncnc2sc(-c3ccccc3)cc12	none (no result: ClpP mod)
O=C(CN(CCO)c1ccccc1)Nc1cccc(S(=O)(=O)N2CCCC2)c1	TDP1 cell noCPT inconclusive, TDP1 cell CPT 18µM (no result: ClpP mod)
O=C1C(Cl)=C(Nc2ccc(O)cc2)C(=O)c2ccccc21	IL1B secr inh -105, DRD3 antagonist inconclusive, TDP1 cell noCPT inconclusive, TDP1 cell CPT 21µM (no result: ClpP mod)
CSc1ccc(Cl)c(C(=O)OCC(=O)N2CCN(c3ccccc3)CC2)c1	none
CC1CCN(C(=O)C(C)NCc2ccc(F)cc2)CC1 (configuration not stated)	TDP1 cell noCPT 21µM, TDP1 cell CPT inconclusive (no result: ClpP mod)
COc1ccccc1-c1cccc(-c2nc(C(=O)N3CCCCC3)cc3c2[C@H](CCO)N(S(=O)C(C)(C)C)C3)c1 (some centres not stated)	TDP1 cell noCPT 18.4µM, TDP1 cell CPT 20.6µM

From PubChem BioAssay
